Source: PubChem BioAssay
“And” between values parts separate entries of the source, which are not always exact repeats. Equal values may be shown once. The source made the active and inactive calls.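 The calls were made as follows, unless noted: active = compounds whose cell count with miR-34 switched on is under 0.7 times the count with it off; inactive = the rest.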

Tests used:
[1] = sensitizers of A549 cells to miR-34 induction, primary screen, imaging, A549 dox-inducible miR-34, nuclei and caspase counts (AID 1347080); details: A549 miR-34 inducible, Hoechst nuclei count, 48 h
[2] = survival rescue of mitochondrial mutant cells in low glucose, primary screen, MELAS cybrids, Rieske KO mouse fibroblasts, CellTiter-Glo (AID 1508586;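 active = mean z-score across replicates of 1.96 or higher in either the MELAS or the Rieske mutant cell line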;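 also: z relative to plate mean and SD of compound and empty wells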)
[3] = viability rescue of complex I mutant cybrids, primary screen, cell-based, galactose medium, ATP luminescence (AID 1645843;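 active = z-score of at least 1.8 in each of two replicates, scored against plate mean and spread of sample wells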;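 also: positive z means more ATP and so rescue of galactose-driven cybrid death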); details: complex I mutant cybrid cells, 72 h, stronger effect = higher value
[4] = liver-stage malaria parasite growth inhibition, primary screen, cell-based, HepG2, luciferase luminescence, HepG2 viability (AID 624349; in the data active = parasite load remaining mostly below about 12%, no sharp cut-off; inactive = mostly above about 10%;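 also: 100% = mean of DMSO negative control wells on the same plate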); details: P. berghei liver stage in HepG2, luciferase luminescence, concentration not given here; parasite load remaining: stronger effect = lower value; viability: measured here: HepG2 viability without parasites
[5] = molecular target: NAD(+) hydrolase SARM1 (Homo sapiens) (UniProt Q6SZW1); experiment: SARM1 TIR NADase inhibitors, cell lysate, NAD-Glo luminescence (AID 1508614;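 active = compound whose remaining NAD level is above about 45 nM, limit read from the data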;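 also: higher remaining NAD means stronger inhibition of SARM1 NADase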); details: SAM-TIR HEK293T lysate NADase, at 1 µM, stronger effect = higher value
Chain of NAD(+) hydrolase SARM1 (Homo sapiens) (Q6SZW1 whole entry, looked up): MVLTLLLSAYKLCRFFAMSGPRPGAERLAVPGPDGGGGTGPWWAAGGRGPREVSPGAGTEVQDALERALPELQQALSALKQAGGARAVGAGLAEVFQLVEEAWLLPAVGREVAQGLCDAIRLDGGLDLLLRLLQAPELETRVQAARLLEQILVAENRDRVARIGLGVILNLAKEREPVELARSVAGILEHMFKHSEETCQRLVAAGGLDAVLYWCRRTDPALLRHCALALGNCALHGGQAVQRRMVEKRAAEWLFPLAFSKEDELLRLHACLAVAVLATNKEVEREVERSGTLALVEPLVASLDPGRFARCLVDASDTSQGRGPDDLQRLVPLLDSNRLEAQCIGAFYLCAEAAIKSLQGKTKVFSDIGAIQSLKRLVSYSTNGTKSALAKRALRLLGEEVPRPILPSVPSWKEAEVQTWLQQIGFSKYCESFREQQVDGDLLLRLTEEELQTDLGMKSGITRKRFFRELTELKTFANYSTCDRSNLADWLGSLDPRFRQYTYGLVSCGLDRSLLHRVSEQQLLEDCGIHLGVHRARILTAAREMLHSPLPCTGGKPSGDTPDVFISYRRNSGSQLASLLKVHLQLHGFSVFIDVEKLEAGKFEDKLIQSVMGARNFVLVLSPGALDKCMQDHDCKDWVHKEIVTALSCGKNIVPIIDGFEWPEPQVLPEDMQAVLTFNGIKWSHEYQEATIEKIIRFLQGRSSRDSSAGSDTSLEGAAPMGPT

[6] = stronger effect = lower value, cell number ratio, induced over uninduced
[7] = measured here: relative caspase fold change +Dox/-Dox
[8] = measured here: total cells with miR-34 induction, stronger effect = lower value
[9] = measured here: total cells without miR-34 induction
[10] = MELAS cybrid survival, CellTiter-Glo 48 h, stronger effect = higher value
[11] = Rieske KO mouse fibroblast survival, CellTiter-Glo 72 h

Compound	fold change [1, 6]	fold change [1, 7]	cell count [1, 8]	cell count [1, 9]	z-score [2, 10]	z-score [2, 11]	z-score [3]	parasite load remaining [4]	viability [4]	remaining NAD [5]
CCn1ccnc1CN(C)C(=O)c1cc(-c2cnc(N)nc2)nc2cc(C)ccc12	0.962 (inactive)	1.43	9170	9540	-0.0965 (inactive)	0.497	0.64 (inactive)	–	–	–
CCNC(=O)c1cccnc1N1CCN(c2ccc(Cl)cc2)CC1	0.873 (inactive)	0.821	7830	8970	-0.247	2.02	0.35 (inactive)	–	–	–
CCCCS(=O)(=O)CCC(=O)O	0.879 (inactive)	0.837	8330	9470	-0.282 (inactive)	-0.71	-0.155 (inactive)	–	–	–
O=C(O)c1cnc(-c2ccccc2)[nH]1	0.939 (inactive)	0.271	8980	9570	-0.137 (inactive)	-0.215	0.375 (inactive)	–	–	–
C[C@]12CC[C@@H]3c4ccc(OS(=O)(=O)O)cc4CC[C@H]3[C@@H]1CCC2=O	0.873 (inactive)	0.967	9010	10300	-0.105 (inactive)	-0.186	–	64.3% (inactive) and 61.4% (inactive)	99.3% and 74.8%	10 nM (inactive)
N#Cc1ccc2[nH]cc(CCCCN3CCN(c4ccc5oc(C(N)=O)cc5c4)CC3)c2c1	0.968 (inactive)	0.515	6440	6650	-0.594 (inactive)	-0.181	–	–	–	10 nM (inactive)
CO/N=C(\C(=O)N[C@@H]1C(=O)N2C(C(=O)O)=C(C[N+]3(C)CCCC3)CS[C@H]12)c1csc(N)n1	0.925 (inactive)	0.702	8990	9720	-1.62 (inactive)	-0.496	–	85.4% (inactive)	76.2%	10 nM (inactive)
CO[C@H]1C[C@H](O[C@H]2[C@H](C)[C@@H](O[C@@H]3O[C@H](C)C[C@H](N(C)C)[C@H]3OC(C)=O)[C@@H](C)C[C@@]3(CO3)C(=O)[C@H](C)[C@@H](OC(C)=O)[C@@H](C)[C@@H](C)OC(=O)[C@@H]2C)O[C@@H](C)[C@@H]1OC(C)=O	0.951 (inactive) and 0.962 (inactive)	1.2 and 1.02	9570 and 9780	10100 and 10200	0.411 (inactive) and -0.389 (inactive)	-0.0819 and -0.533	0.095 (inactive)	27.9% (inactive) and 46.8% (inactive)	46.5% and 147%	–
Cc1nsc(NC(=O)NC2Cc3ccccc3C2)n1	0.755 (inactive)	2.05	7330	9710	0.128 (inactive)	-0.355	2.51 (active)	–	–	–
